Experimental data from article PMC5540273 (PLoS ONE, 2017).

How the values were obtained:
Details in all cases: concentration: 1 μM, replicates: in singlicate; n = 1
FYN = tested on: FYN
GAK = tested on: GAK
GCN2(Kin.Dom.2,S808G) = tested on: T1, GCN2(Kin.Dom.2,S808G)
T1 construct: gene EIF2AK4

GRK1 = tested on: GRK1
GRK2 = tested on: T2, GRK2
T2 construct: gene ADRBK1

GRK3 = tested on: T3, GRK3
T3 construct: gene ADRBK2

GRK4 = tested on: GRK4
GRK7 = tested on: GRK7
GSK3A = tested on: GSK3A
GSK3B = tested on: GSK3B
HASPIN = tested on: T4, HASPIN
T4 construct: gene GSG2

HCK = tested on: HCK
HIPK1 = tested on: HIPK1
HIPK2 = tested on: HIPK2
HIPK3 = tested on: HIPK3
HIPK4 = tested on: HIPK4
HPK1 = tested on: HPK1
HUNK = tested on: HUNK
ICK = tested on: ICK
IGF1R = tested on: IGF1R
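Note: KINOMEscan kinase panel screen.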

| Compound | %Inh (FYN) [%] | %Inh (GAK) [%] | %Inh (GCN2(Kin.Dom.2,S808G)) [%] | %Inh (GRK1) [%] | %Inh (GRK2) [%] | %Inh (GRK3) [%] | %Inh (GRK4) [%] | %Inh (GRK7) [%] | %Inh (GSK3A) [%] | %Inh (GSK3B) [%] | %Inh (HASPIN) [%] | %Inh (HCK) [%] | %Inh (HIPK1) [%] | %Inh (HIPK2) [%] | %Inh (HIPK3) [%] | %Inh (HIPK4) [%] | %Inh (HPK1) [%] | %Inh (HUNK) [%] | %Inh (ICK) [%] | %Inh (IGF1R) [%] |
| --- | --- | --- | --- | --- | --- | --- | --- | --- | --- | --- | --- | --- | --- | --- | --- | --- | --- | --- | --- | --- |
| COc1ccc(CNC(=O)NC2CCN(c3ccnc(Nc4ccc(F)cc4)n3)CC2)cc1 [GSK1379788] | 8 | 0 | 0 | 0 | 0 | 57 | 0 | 0 | 2 | 0 | 6 | 0 | 0 | 0 | 9 | 0 | 37 | 14 | 0 | 0 |
| O=C(Nc1cccc(-c2nn3ccccc3c2-c2ccnc(Nc3cccc(C(F)(F)F)c3)n2)c1)c1c(F)cccc1F [GSK292658] | 56 | 3 | 10 | 3 | 0 | 0 | 15 | 3 | 5 | 4 | 0 | 96.9 | 0 | 0 | 0 | 0 | 21 | 0 | 0 | 0 |
| COc1ccc(Nc2nccc(NCCNC(=O)c3cc4ccccc4s3)n2)cc1 [GSK1379896] | 33 | 42 | 3 | 6 | 3 | 0 | 0 | 0 | 7 | 13 | 0 | 15 | 0 | 0 | 22 | 0 | 44 | 13 | 0 | 0 |
| c1ccc(-c2cnc3nccnn23)cc1 [AH20685] | 50 | 0 | 42 | 0 | 0 | 13 | 0 | 0 | 0 | 0 | 0 | 0 | 0 | 0 | 0 | 0 | 37 | 0 | 0 | 31 |
| Cn1cc(-c2ccc3c(c2)CCN3C(=O)Cc2cccc(F)c2)c2c(N)ncnc21 [GSK2603358] | 0 | 16 | 33 | 0 | 0 | 36 | 0 | 0 | 4 | 12 | 0 | 13 | 0 | 0 | 8 | 0 | 57 | 13 | 0 | 23 |
| Cc1occc1-c1ncc(OC[C@@H](N)Cc2c[nH]c3ccccc23)cc1-c1ccc2[nH]nc(C)c2c1.O=C(O)C(F)(F)F [GSK682037] | 86 | 82 | 0 | 3 | 0 | 0 | 62 | 43 | 64 | 55 | 65 | 0 | 0 | 0 | 7 | 35 | 90 | 79 | 0 | 7 |
| CNC(=O)c1ccccc1Nc1nc(Nc2ccc(N3CCOCC3)cc2)ncc1Cl.Cl [GSK1576028] | 98.3 | 96.9 | 100 | 15 | 13 | 0 | 84 | 3 | 76 | 72 | 80 | 99.6 | 99.4 | 99.3 | 99 | 99.3 | 98.8 | 0 | 57 | 96.6 |
| Cc1ccc(C(=O)N2CC[C@@H](O)C2)cc1-n1c(C)cc(OCc2ccc(F)cc2F)c(Br)c1=O | 21 | 0 | 0 | 16 | 0 | 0 | 0 | 0 | 0 | 0 | 0 | 66 | 11 | 0 | 0 | 0 | 0 | 0 | 0 | 0 |
| CCn1c(-c2nonc2N)nc2c(C#CC(C)(C)O)nc(OC[C@H](N)c3ccccc3)cc21 [GSK943949] | 0 | 0 | 19 | 14 | 11 | 0 | 3 | 30 | 66 | 59 | 22 | 0 | 21 | 0 | 14 | 0 | 30 | 3 | 0 | 0 |
